# Compound activity from PubChem BioAssay.
# This is a sample that favours compounds with a hit; in the whole collection about 6% have one here.
# D1 ag: agonists of human D1 dopamine receptor | HEK293 T-REx D1 cells, calcium flux, agonist mode | activation, % at 2 µM | actives 1% (n = 360,000) | AID 504660; in the data active = activation above about 30%; also: 0% is about no effect
#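 Inducible HEK293 T-REx D1 cells, force-coupled to calcium signalling, were plated at 4000 cells/well with tetracycline and held overnight at 30 C. After no-wash calcium dye loading, compound-evoked calcium rise over 180 s flagged agonists.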
# D3 ag: agonists of human D3 dopamine receptor. actives 0.58% (n = 410,000). P35462. D3R DiscoveRx beta-arrestin cells, luminescence, 90 min. max activation, %; in the data active = max activation above about 30%; also: 0% is about no effect
# Target sequence (P35462 whole entry, looked up): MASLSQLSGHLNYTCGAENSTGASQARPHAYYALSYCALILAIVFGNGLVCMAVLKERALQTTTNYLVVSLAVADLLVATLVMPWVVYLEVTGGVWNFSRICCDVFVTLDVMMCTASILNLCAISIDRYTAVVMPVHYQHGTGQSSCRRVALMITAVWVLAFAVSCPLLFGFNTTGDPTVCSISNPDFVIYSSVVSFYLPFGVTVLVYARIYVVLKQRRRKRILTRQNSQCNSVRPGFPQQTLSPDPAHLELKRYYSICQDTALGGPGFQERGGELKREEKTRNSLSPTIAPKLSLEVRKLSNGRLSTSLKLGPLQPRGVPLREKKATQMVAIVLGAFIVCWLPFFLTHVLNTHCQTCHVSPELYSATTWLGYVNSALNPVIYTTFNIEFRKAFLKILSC
#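 Cells at 1500/well, incubated overnight, then treated with pinned compounds (dopamine as control) for 90 min at 37 degrees C. DiscoveRx reagent added for 30 - 60 minutes at room temperature; luminescence read.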
# D1 antagonist: antagonists of human D1 dopamine receptor; P21728; HEK293 TREx D1 cells, calcium flux, dopamine EC80; stronger effect = lower value; activity change, negative = inhibition, % at 10 µM; actives 3.2% (n = 360,000); AID 504652; in the data active = activity change below about -30%; also: % is scaled to controls: 0 for no effect and ±100 for the full control effect
#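 Antagonism measured as reduced calcium response to an EC80 dopamine addition following 180 s compound pre-read; cells were inducible HEK293 Trex D1 plated overnight at 30 C, read kinetically at 1 cycle/sec.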
# DRD3 antagonist: antagonists of human D3 dopamine receptor. D3R cells, DiscoveRx beta-arrestin luminescence, antagonist mode; stronger effect = lower value. max response, negative = inhibition, %. actives 2.5% (n = 360,000); in the data active = max response below about -50%; inconclusive = no clear call, values can overlap the other calls; also: % is scaled to controls: 0 for no effect and ±100 for the full control effect
#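 Cells plated overnight at 1500 cells/well, then exposed to library compounds with dopamine controls for 90 minutes at 37 degrees C. DiscoveRx reagent added for 30–60 minutes at room temperature; luminescence read, quantitative HTS format.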
# D1 PAM: enhances dopamine response at the human D1 receptor; P21728; HEK293 TREx D1 cells, calcium flux, dopamine EC20 potentiation; potentiation, % at 10 µM; actives 0.036% (n = 360,000); AID 504651; in the data active = potentiation above about 30%; also: 0% is about no effect
# * = called active by the depositor; ? = inconclusive; · = no result shown; ! = a repeat was not active.
SMILES,D1 ag,D3 ag,D1 antagonist,DRD3 antagonist,D1 PAM
CCCCN(CC)CCNC(=O)c1cc2c(=O)n(C)c3ccccc3c2n1C,0,-17,10,-73*,-4
COc1ccc(NC(C)=O)cc1NC(=O)C1(c2cccs2)CCOCC1,-1,1,-7,·,-1
Cc1ccc2occ(CC(=O)N(Cc3ccc(Cl)cc3)C3CCS(=O)(=O)C3)c2c1 (centres undefined),4,8,16,·,2
CCOc1cccc(OCCCCN2CCCCC2)c1,5,-13,12,-66*,-4
Cc1ccc(NC(=O)NCCN2CCN(c3ccccc3)CC2)cc1Cl,13,-7,-16,-71*,-5
CC(NC(=O)c1cc2cc([N+](=O)[O-])ccc2oc1=O)C1CCCO1 (centres undefined),3,-3,1,0,-1
COc1ccc(C(C)=O)cc1CSc1nc(NCCc2ccccc2)c2ccccc2n1,6,7,9,·,-4
CN(C(=O)c1cccc(NC(=O)Cc2cccc(NC(=O)C3CCN(C(=O)CCc4ccccc4)CC3)c2)c1)C1CC1,·,40*,·,10,·
CN1CCN(c2oc(-c3cccs3)nc2S(=O)(=O)c2ccccc2)CC1,1,-21,8,?,2
Cc1cc(-c2nnc3n2N=C(c2ccc(-c4ccccc4)cc2)CS3)n[nH]1,63*,-3,1,?,-4
O=C(Nc1ccc2nc(SCC(=O)N3CCc4ccccc43)sc2c1)c1ccccc1,7,2,-27,·,-1
O=C(CNC1CCCCCC1)Nc1ccccc1N1CCCCC1,-1,-2,33,-64*,6
CCN1CCN(C(c2ccc(F)cc2)c2c(O)cc(C)n(CCOC)c2=O)CC1 (centres undefined),0,6,4,·,3
Cn1c(SCc2ccc(F)cc2)nc2ccc(C(=O)NCc3ccc(F)cc3)cc21,13,-8,-32*,·,-3
Cc1cc(C(=O)N/N=C/c2cc(Br)cc([N+](=O)[O-])c2O)c2ccccc2n1,1,-14,1,-94*,-7
Cn1cccc1C(=O)NC(=O)COC(=O)c1ccccc1O,8,-1,0,10,-3
COc1ccc(C(CNC(=O)C(CCSC)NC(=O)c2ccccc2Cl)N2CCCCC2)cc1 (centres undefined),3,-23,-4,-59*,·
CC(C)c1ccc(OCc2cc(=O)n3c(-c4ccccc4)csc3n2)cc1,4,4,4,·,-1
O=C(NC1CCCCC1)N(Cc1nc2ccccc2c(=O)[nH]1)C1CCCCC1,0,-4,-3,-21,9
CCOC(=O)CSc1nc(C)cc(=O)[nH]1,0,-3,-9,22,-4
Cc1ccccc1-n1nnnc1SCc1csc(-c2ccccc2)n1,12,0,-35*,15,-10
COc1cc(/C=N/Nc2nc3c(c(=O)n(C)c(=O)n3C)n2Cc2ccccc2)ccc1OC(=O)c1ccco1,1,66*,-7,57,-7
Cc1nc2ccccn2c(=O)c1NC(=O)c1ccc(C(F)(F)F)cc1,0,-13,2,·,-1
COc1ccccc1-c1noc(-c2ccc(N3CCOCC3)c([N+](=O)[O-])c2)n1,3,-19,-7,·,-1
CCC1CN(C(=O)Nc2ccc(C)c(F)c2)c2ccccc2S1 (centres undefined),-1,3,11,·,3
SMILES,D1 ag,D3 ag,D1 antagonist,DRD3 antagonist,D1 PAM
CCCCOc1ccc(CONS(=O)(=O)c2ccc(NC(C)=O)cc2)cc1Cl,136*,3,-11,68,-6
C=CCn1c(SCCC)nc(O)cc1=O,128*,3,-26,-17,-5
C/C=C(/C)C(=O)Nc1cccc(C2=NOC3(C2)C[C@@H](C(N)=O)N(C(=O)CC)C3)c1 (some centres undefined),1,11,-7,0,-9
COc1cc(NC(=O)CCCn2c(=S)[nH]c3ccccc3c2=O)cc(OC)c1OC,0,10,12,4,-6
Nc1cc[n+](CC(=O)Nc2ccccc2)cc1,1,-3,-6,-5,-3
Cc1ccc(-c2csc(NCCc3nc4cc(Cl)c(Cl)cc4n3CCCO)n2)cc1,·,70*,·,5,·
COCCNCCCOc1ccc(C)cc1Br,14,-1,4,-51*,-3
Cc1cccc(C(=O)NCN2CCN(c3ccccc3C#N)CC2)c1,·,-81,·,-76*,·
COc1ccc(NC(=S)NC(=O)Cc2ccccc2)c(OC)c1,16,11,11,-18,3
COC(=O)c1ccc(CNC(=O)CNc2cc(C(F)(F)F)ccc2N2CCOCC2)cc1,1,-9,-21,-57*,-7
CN(C(=O)CSc1nc2ccccc2n1CC(=O)N(C)C1CCCCC1)c1ccccc1,-2,-16,-1,·,1
FC(F)(F)c1cccc(Nc2nc(N3CCCC3)nc(N3CCCC3)n2)c1,2,0,8,11,0
Cc1cc(C)n2c(Nc3c(C)cccc3C)c(-c3ccccn3)nc2n1,·,-12,·,-70*,·
CCc1ccccc1NC(=O)Nc1ccc2c(c1)N(CC)C(=O)c1ccccc1S2,3,2,4,·,-1
COc1ccc(/C=N/Nc2ncccc2[N+](=O)[O-])c(OC)c1,-2,-3,16,-54*,3
O=[N+]([O-])c1ccccc1CN1CCN(Cc2c[nH]c3ccccc23)CC1,19,-11,-30*,?,-10
O=[N+]([O-])C(C1CCS(=O)(=O)C1)C1CCS(=O)(=O)C1 (centres undefined),1,9,-33*,8,-4
COc1ccc(/C=C2\CCc3ccccc3C2=O)cc1Cn1nc(C)cc1C,6,1,7,-79*,-1
COc1ccccc1CCNC(=O)C(=O)NCC(c1ccco1)S(=O)(=O)c1ccc(F)cc1 (centres undefined),3,1,·,·,-2
Cc1cc(C)cc(NC(=S)NC2CC3CCCC(C2)N3CC(C)C)c1 (centres undefined),6,-5,5,16,-4
CCn1cc(/C=C(\NC(=O)c2cc(OC)c(OC)c(OC)c2)C(=O)NCCCn2ccnc2)c2ccccc21,22,-9,-2,·,0
Cc1cccc(CS(=O)(=O)c2nnc([C@H](Cc3ccccc3)NC(=O)OC(C)(C)C)o2)c1,2,-30,-19,-77*,-9
COc1ccc2nc(C)cc(Nc3ccc(Cl)c(Cl)c3)c2c1,9,-21,-5,·,2
Cc1ccc(NC(=O)c2cc(S(=O)(=O)N3CCOCC3)c(Cl)cc2Cl)cc1,3,12,0,·,-1
COc1ccc(CNCCC(c2ccc(OC)cc2)c2ccccc2OC)cc1 (centres undefined),30*,-10,-4,1,-1
O=C(NCc1ccccc1)/C(=C\c1ccc([N+](=O)[O-])cc1)NC(=O)c1ccco1,0,6,-14,-5,-8
CC(C)OC(=O)c1ccc(NCc2cc(O)ccc2O)cc1,·,-3,·,?,·
O=c1cc(CO)oc(C(Nc2ccccn2)c2cccc(F)c2)c1O (centres undefined),-2,1,-14,?,1
COc1ccc2c(c1)CC(C(=O)N1CCC(C(N)=O)CC1)CO2 (centres undefined),2,1,7,·,0
O=C(CCN1C(=O)COc2ccccc21)NCCN1CCN(c2ccccc2F)CC1,0,-18,-14,-64*,-11
